From the supplement of paper PMC8047044 come the findings set out here.

Values joined by “and” are separate entries in the source; they are usually repeats but may differ in a detail not shown here. Identical values can stand only once. Counter-ions that a name gives are not always drawn.

The experiment relates to Neuro-2a. The experiment in a line: neurite formation score, plate-normalized to DMSO control mean 5.04 (score (0-8 scale)); higher = more or longer neurites. Particulars: 1 µM. The method, then: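 Neuro-2a mouse neuroblastoma cells in PLL-coated 96-well plates were pre-treated for 1 h in DMEM(+) with each kinase inhibitor at 1 µM, then switched to serum-free DMEM(-) with inhibitor to induce neurite outgrowth and fixed about 2-3 h later. Three blinded observers scored neurite formation from 0 (no neurites) to 8 (long neurites on almost all cells).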
As to `COc1cc(Nc2ncc3c(n2)-c2ccc(Cl)cc2C(c2c(F)cccc2OC)=NC3)ccc1C(=O)O` [MLN8237 (Alisertib)], the neurite formation score worked out at 4.36. For the molecule `COc1cc(OC)c(/C=C/S(=O)(=O)Cc2ccc(OC)c(NCC(=O)O)c2)c(OC)c1`, the neurite formation score worked out at 0.908. With `Cc1cnc(Nc2ccc(F)cc2Cl)nc1-c1c[nH]c(C(=O)N[C@H](CO)c2cccc(Cl)c2)c1` the figure was 3.69; with `CCN1C(=CC(C)=O)Sc2ccc(OC)cc21`, 4.96; with `CN(c1ncccc1CNc1nc(Nc2ccc3c(c2)CC(=O)N3)ncc1C(F)(F)F)S(C)(=O)=O`, 1.57 and 4.24. With `O=c1ncn2nc(Sc3ccc(F)cc3F)ccc2c1-c1c(Cl)cccc1Cl` the figure was 4.29; with `C[S+]([O-])c1ccc(-c2nc(-c3ccc(F)cc3)c(-c3ccncc3)[nH]2)cc1` (stereo not given), 4.57. Molecule `Cc1ccc([N+](=O)[O-])cc1S(=O)(=O)N(C)/N=C/c1cnc2ccc(Br)cn12` had a neurite formation score of 4.54. `CCN(CC)CCNC(=O)c1c(C)[nH]c(/C=C2\C(=O)Nc3ccc(F)cc32)c1C` [Sunitinib malate] came in with a neurite formation score of 5.57. On to `O=C1c2ccccc2-c2n[nH]c3cccc1c23`, for which the neurite formation score stood at 4.02. In turn, `CNC(=O)c1cc(Oc2ccc(NC(=O)c3cccc(C(F)(F)F)c3)cc2)ccn1` returned a neurite formation score of 3.57. With `CN1CCN(c2ccc3nc(-c4c(N)c5c(F)cccc5[nH]c4=O)[nH]c3c2)CC1` [Dovitinib (TKI-258, CHIR-258)] the figure was 4.88. With `COc1cc2ncnc(Nc3cccc(Cl)c3F)c2cc1OC(=O)N1CCN(C)C[C@H]1C` the figure was 4.54; with `CNC(=O)c1cc(Oc2ccc(NC(=O)Nc3ccc(Cl)c(C(F)(F)F)c3)c(F)c2)ccn1` [Regorafenib hydrochloride], 3.69.

`Cn1cnc2c(F)c(Nc3ccc(Br)cc3Cl)c(C(=O)NOCCO)cc21` [AZD6244 (Selumetinib)] yielded a neurite formation score of 4.24. With `CNC(=O)c1cc(Oc2ccc(NC(=O)Nc3ccc(Cl)c(C(F)(F)F)c3)cc2)ccn1` [Sorafenib] the figure was 4.24; with `C[C@@H]1CCNC(=O)c2cc3ccc(C(=O)Nc4nc5ccccc5n4CCCN(C)C)cc3n21`, 5.29; with `C=CC(=O)Nc1cccc(Nc2nc(Nc3ccc(N4CCN(C(C)=O)CC4)cc3OC)ncc2C(F)(F)F)c1`, 4.24. With `CCc1cncnc1N1CCN(Cc2nc3ccc(C(F)(F)F)cc3[nH]2)CC1` the figure was 4.54; with `c1cc(-c2cnn3cc(-c4ccc(N5CCNCC5)cc4)cnc23)c2cccnc2c1`, 4.88; with `COc1cc(C(=O)NC2CCN(C)CC2)ccc1Nc1ncc2c(n1)N(C1CCCC1)CC(F)(F)C(=O)N2C`, 4.29. `Cc1ccc(F)c(NC(=O)Nc2ccc(-c3cccc4[nH]nc(N)c34)cc2)c1` [Linifanib (ABT-869)] displayed a neurite formation score of 3.14.

Molecule `NC(=O)c1ncn([C@@H]2O[C@H](CO)[C@@H](O)[C@H]2O)c1N` returned a neurite formation score of 4.57. With `Cc1[nH]c(/C=C2\C(=O)Nc3ccc(S(=O)(=O)N(C)c4cccc(Cl)c4)cc32)c(C)c1C(=O)N1CCN(C)CC1` the figure was 3.57. With `CNC(=O)c1ccc(-c2cnc3ncc(Cc4ccc5ncccc5c4)n3n2)cc1F` the figure was 5.14; with `FC(F)(F)c1ccc(CNc2ccc(Cc3c[nH]c4ncccc34)cn2)cc1`, 3.54.

On to `COc1cc(Nc2ncc(F)c(Nc3ccc4c(n3)NC(=O)C(C)(C)O4)n2)cc(OC)c1OC` [R406 (free base)], for which the neurite formation score was determined as 3.9. With `NC(=O)Nc1cc(-c2cccc(F)c2)sc1C(=O)N[C@H]1CCCNC1` the figure was -0.431; with `O=C(/C=C/c1ccc(O)c(O)c1)c1ccc(O)cc1O` [Butein], 5.24. With `O=C1NC(=O)/C(=C\c2ccc3nccnc3c2)S1` the figure was 4.14; with `COc1ccc(-c2ccc3c(N4CCOCC4)nc(N4C[C@@H](C)O[C@@H](C)C4)nc3n2)cc1CO`, 4.36. With `C[C@@H]1CCN(C(=O)CC#N)C[C@@H]1N(C)c1ncnc2[nH]ccc12`, the neurite formation score is 4.02 and 4.69.

On to `CNC(=O)c1cc(Oc2ccc(NC(=O)Nc3cc(C(C)(C)C)nn3-c3ccc4ncccc4c3)c(F)c2)ccn1` [DCC-2036 (Rebastinib)], for which the neurite formation score stood at 1.29. For the molecule `Cc1ccccc1CN1C2=NCCN2C(=O)C2=C1CCN(Cc1ccccc1)C2`, the neurite formation score is 4.63. In turn, `CC1=CC(=O)C(C(C)C)=C/C1=N/OC(=O)c1ccccc1C` [Poloxin] gave a neurite formation score of 4.02. With `Cc1ccccc1-n1c(Cn2nc(-c3cccc(O)c3)c3c(N)ncnc32)nc2cccc(C)c2c1=O` the figure was 4.88; with `O=C1NC(=NCc2cccs2)S/C1=C\c1ccc2ncccc2c1`, 5.63; with `COc1cccc(-c2cc(=O)c3ccccc3o2)c1N`, 3.57. On to `CCOc1cc(C(=O)N2CCC(N3CCN(C)CC3)CC2)ccc1Nc1ncc2c(n1)N(C1CCCC1)c1ccccc1C(=O)N2C`, for which the neurite formation score is 4.02. With `O=C(NCCO)c1cccc(-c2cc(Nc3ccc(OC(F)(F)F)cc3)ncn2)c1` the figure was 5.63.
